The Inhibition is the drop in the measured response relative to a control, in per cent.

From ChEMBL document CHEMBL4513146, “CO-ADD screening of Karazin Kharkiv National University (Ukraine) compounds” come the findings set out here.

In experiment [1] the test system is Klebsiella pneumoniae. The conditions noted are these: Concentration 32 ug.mL-1;; ASSAY_TEST Inhibition of Bacterial Growth; detection method Absorption (OD600); MEDIA CAMHB; plate type 384well; NBS; CORNING #3640; time 18 hr.
The subject of experiment [2] is Candida albicans. The conditions noted are these: Concentration 32 ug.mL-1; ASSAY_TEST Inhibition of Fungal Growth; detection method Absorption (OD530).
The test system of experiment [3] is Cryptococcus neoformans. The conditions noted are these: Concentration 32 ug.mL-1; ASSAY_TEST Inhibition of Fungal Growth; detection method Resazurin; Absorption (OD600-OD570); plate type 384well; NBS; CORNING #3640.

Results with a measured potency or affinity are listed apart.

With `O=C(NCc1ccccc1)c1ccc2nn(CC(=O)N3CCN(c4ccc(F)cc4)CC3)c(=O)n2c1`, the Inhibition in experiment [1] is reported as -0.37%; in experiment [2], 5.32%; in experiment [3], -7.39%.

Turning to `CSc1cccc(NC(=O)Cn2c(=O)c3nnc(C(C)C)n3c3ccccc32)c1`, the Inhibition is 10.43% in experiment [1], 3.45% in experiment [2] and -18.2% in experiment [3].

Regarding `Cc1cc(C)cc(N(Cc2ccccc2)S(=O)(=O)c2cccn3c(C)nnc23)c1`, the figures for the Inhibition in experiment [1], in experiment [2] and in experiment [3] were -0.64%, 2% and -6.56%, respectively.

Regarding `Cc1cccc(-c2nc(CSc3nc4ccccc4n4c(C(C)C)nnc34)c(C)o2)c1`, the Inhibition in experiment [1] was 12.8%; in experiment [2], 8.07%; in experiment [3] it was -24.07%.

Take `Cc1ccc(Cn2nc3c(=O)n(-c4cccc(F)c4)ccn3c2=O)cc1`: the Inhibition in experiment [1] was 1.12%; in experiment [2] it was 5.68%; in experiment [3], -10.74%.

`COc1ccc(-c2cc3c4nnc(SCC(=O)Nc5cc(Cl)ccc5C)n4ccn3n2)cc1`: the Inhibition in experiment [1] is 0.68%; in experiment [2] it was 28.62%; in experiment [3] it was -34.55%.

On to `CCOc1ccc(-n2ccn3c(SCC(=O)c4ccc(OC)cc4)nnc3c2=O)cc1`, for which the results for the Inhibition in experiment [1], in experiment [2] and in experiment [3] were 12.65%, 0.38% and -12.6%, respectively.

Regarding `CCc1cccc(NC(=O)Cn2nc3ccc(SC(C)(C)C)nn3c2=O)c1`, the Inhibition in experiment [1] is given as 16.66%; in experiment [2], 3.39%; in experiment [3] it was -23.79%.

On to `Cc1ccccc1Oc1nccn2c(=O)n(CC(=O)Nc3cc(Cl)ccc3Cl)nc12`, for which the figures for the Inhibition in experiment [1], in experiment [2] and in experiment [3] were 4.89%, 2.23% and -9.52%, respectively.

Regarding `Cc1ccc(F)cc1NC(=O)CSc1nnc2ccc(C(=O)Nc3cccc(F)c3)cn12`, the figures for the Inhibition in experiment [1], in experiment [2] and in experiment [3] were 2.35%, -0.79% and -3.99%, respectively.

Take `O=C(Cn1nc2c(SCc3ccccc3)nccn2c1=O)NCc1ccccc1`: the Inhibition in experiment [1] is on record as -8.41%; in experiment [2], 20.32%; in experiment [3], -13.69%.

Turning to `COc1cccc(CNC(=O)CSc2nnc3c4cc(-c5ccc(C)cc5)nn4ccn23)c1`, the Inhibition in experiment [1] is given as -13.2%; in experiment [2] it was 4.52%; in experiment [3], -12.58%.

As for `O=C(CSc1nnc2c(=O)n(Cc3ccc(F)cc3)ccn12)NCC1CCCO1` (stereo not given), the Inhibition in experiment [1] is listed as 11.7%; in experiment [2], 1.72%; in experiment [3], -16.29%.

As to `Cc1cc2nn(CC(=O)Nc3cc(F)cc(F)c3)c(=O)n2c(Nc2ccccc2C)n1`, the Inhibition is 6.94% in experiment [1], 0.1% in experiment [2] and -12.73% in experiment [3].

As for `Cc1ccc(Oc2nccn3c(=O)n(CC(=O)Nc4ccc5c(c4)OCO5)nc23)cc1`, the Inhibition in experiment [1] is reported as 3.22%; in experiment [2], -1.46%; in experiment [3], -8.87%.

For the molecule `Cc1cccc(N(Cc2ccc(F)cc2)S(=O)(=O)c2cccn3c(C)nnc23)c1`, the Inhibition in experiment [1] is reported as 7.81%; in experiment [2], 3.26%; in experiment [3], -8.62%.

Take `CC1CCCN(c2nccn3c(=O)n(CC(=O)Nc4ccc(F)cc4F)nc23)C1` (stereo not given): the values for the Inhibition in experiment [1], in experiment [2] and in experiment [3] were -1.65%, 1.98% and -8.2%, respectively.

In the case of `O=C(Cn1nc2c(N3CCOCC3)nccn2c1=O)Nc1ccc2c(c1)OCO2`, the Inhibition in experiment [1] is listed as 20.48%; in experiment [2], 1.5%; in experiment [3], -14.42%.

Consider `Cc1[nH]c2ccccc2c1C(=O)CSc1nnc2c(=O)n(-c3ccc(F)c(F)c3)ccn12`, for which the Inhibition was 14.26% in experiment [1], 1.72% in experiment [2] and -11.39% in experiment [3].

Turning to `COc1ccc(-c2nc(CSc3nc4ccccc4n4c(C(C)C)nnc34)c(C)o2)cc1OC`, the Inhibition is given as -2.06% in experiment [1], 3.02% in experiment [2] and -7.98% in experiment [3].

As to `CCc1ccc(N(Cc2cccc(F)c2)S(=O)(=O)c2cccn3c(CC)nnc23)cc1`, the Inhibition in experiment [1] is 9.15%; in experiment [2], 4.6%; in experiment [3], -6.35%.

For `O=C(Cn1nc2ccc(SCc3ccc(Cl)cc3)nn2c1=O)Nc1ccc2c(c1)OCO2`, the Inhibition in experiment [1] is 15.3%; in experiment [2], 22.84%; in experiment [3], -22.42%.

Regarding `Cc1nnc2ccc(S(=O)(=O)N(Cc3ccccc3F)c3cccc(F)c3)cn12`, the figures for the Inhibition in experiment [1], in experiment [2] and in experiment [3] were 4.31%, 10.13% and -4.32%, respectively.

Regarding `Cc1cc(C)cc(Nc2nc(C)cc3nn(CC(=O)NC4CCCCC4)c(=O)n23)c1`, the results for the Inhibition in experiment [1], in experiment [2] and in experiment [3] were 13.04%, 1.39% and -8.46%, respectively.

As for `CCc1ccccc1NC(=O)Cn1c(=O)c2nnc(C(C)C)n2c2ccccc21`, the figures for the Inhibition in experiment [1], in experiment [2] and in experiment [3] were -2.33%, 1.4% and -16.86%, respectively.

Regarding `CC(C)(C)Sc1ccc2nn(CC(=O)Nc3ccc(Cl)cc3)c(=O)n2n1`, the Inhibition in experiment [1] was 16.93%; in experiment [2], 5.49%; in experiment [3] it was -24.82%.

Turning to `O=S(=O)(c1cccn2cnnc12)N(Cc1ccc(F)cc1)c1ccc(F)c(F)c1`, the results for the Inhibition in experiment [1], in experiment [2] and in experiment [3] were 4.99%, 2.27% and -6.23%, respectively.

Regarding `COc1ccc(NC(=O)Cn2nc3ccc(SC(C)(C)C)nn3c2=O)cc1OC`, the Inhibition is reported as 16.54% in experiment [1], -0.86% in experiment [2] and -14.12% in experiment [3].

As to `O=C(Cn1nc2c3sccc3ncn2c1=O)Nc1ccc2c(c1)OCO2`, the Inhibition in experiment [1] is -3.23%; in experiment [2] it was 1.42%; in experiment [3], -18.53%.

For `CC(=O)Nc1ccc(NC(=O)CSc2nc3ccccc3n3cnnc23)cc1`, the Inhibition in experiment [1] was 2.19%; in experiment [2], 32.46%; in experiment [3] it was -15.75%.
